Results on 35 compounds are retold here after PubChem BioAssay.

Activity calls are given as the source filed them.

One assay relates to XIP peptide (Xip251-270) binding. In words: XIP fragment 251-270 binding compounds – biochemical, small-molecule microarray, fluorescence 635/667 nm, 0.1 µg/mL protein, primary screen (AID 1182). As to conditions: fluorescent protein binding, 635 nm, higher = more signal, called active from +8 up or from −8 down.
On to `C[C@H]1C2[C@H](Cc3ccccc3)NC(=O)[C@]23C(=O)N[C@@H](Cc2ccccc2)C(=O)N2CCC[C@H]2C(=O)NC/C=C/CC/C=C/C3[C@@H]2O[C@]12C` (stereo partly drawn), for which the composite z-score was 0.182 (inactive).

On to `COC(=O)C(CC#Cc1ccc2c(c1)[C@]1(C(=O)N2)[C@H](C(=O)N2CCN(c3ncccn3)CC2)[C@H]2C(=O)O[C@H](c3ccccc3)[C@H](c3ccccc3)N2[C@@H]1c1ccc(O)cc1)C(=O)OC`, for which the composite z-score was 0.959 (inactive).

As for `CO[C@H]1O[C@H](CO)[C@@H](OC(=O)Nc2cccc(F)c2)[C@H](OC(=O)c2cc3ccccc3[nH]2)[C@H]1OC(=O)c1cc2ccccc2[nH]1`, the composite z-score was -0.194 (inactive).

With `COC(=O)C1=CC(c2ccc(CO)cc2)=CC(C2CC2)N(Cc2cc3c(cc2Br)OCO3)C=C1C(=O)OC` (stereo not drawn), the composite z-score was 1.59 (inactive).

On to `C=CCOC(=O)[C@@H]1[C@H]2C(=O)O[C@H](c3ccccc3)[C@H](c3ccccc3)N2[C@H](c2ccc(OCCOC(=O)[C@H]3C[C@H]4C(=O)N[C@@H](CCCCN(C)C)C(=O)N4[C@H]3c3cccc(OCCO)c3)cc2)[C@@]12C(=O)Nc1ccccc12`, for which the composite z-score was 0.876 (inactive).

Turning to `C=C[C@@H](CO)NS(=O)(=O)c1ccc(Br)cc1`, the composite z-score is -0.987 (inactive).

Consider `COC(=O)[C@@]1(Cc2ccc(F)cc2)[C@H]2c3cc(C(=O)N4CCCC4)n(CCSCCO)c3C[C@H]2CN1C(=O)c1ccccc1`, for which the composite z-score is 0.159 (inactive).

Turning to `O=C1C2C=CC(C(O)C3CC=CCC3)N(Nc3ccc([N+](=O)[O-])cc3)C2C(=O)N1c1ccccc1` (stereo not drawn), the composite z-score is 0.524 (inactive).

Another assay has as its system XIP peptide (Xip251-270). Briefly: compounds binding XIP fragment 251-270 – biochemical, small-molecule microarray, fluorescence 635/667 nm, 0.5 µg/mL protein, primary screen (AID 1183). As to conditions: fluorescence 635 nm, higher = more signal.
For the compound `CCCCC(=C=CC[C@@H](O)c1ccccc1OCCO)C[C@@H](O)c1ccccn1`, the composite z-score was found to be 0.338.

Regarding `[N-]=[N+]=Nc1ccccc1C[C@]1(C(=O)N2CCCCC2)N=C(c2ccc(OCCCO)cc2)O[C@H]1c1ccccc1`, the composite z-score stood at 0.758.

For the compound `C=C1C(=O)C=C2CN(C(=O)c3ccccc3)[C@@](Cc3ccc(F)cc3)(C(=O)OC)[C@@H]12`, the composite z-score is 0.459.

Turning to `COC(=O)C(CC#Cc1ccc2c(c1)[C@]1(C(=O)N2)[C@H](c2ccc(OCCO)cc2)N2[C@H](c3ccccc3)[C@H](c3ccccc3)OC(=O)[C@H]2[C@@H]1C(N)=O)C(=O)OC`, the composite z-score stood at 0.657.

In the case of `C=CCNC(=O)[C@H]1[C@@H]2C(=O)O[C@@H](c3ccccc3)[C@@H](c3ccccc3)N2[C@@H](c2ccc(O)cc2)[C@]12C(=O)N(C(=O)OCCOC)c1ccc(C#Cc3ccc(OC)cc3)cc12`, the composite z-score is 0.625.

For `C=C(C)C1CN([C@H](CO)c2ccccc2)C(=O)/C1=C\c1ccccc1` (stereo partly drawn), the composite z-score was found to be 0.36.

`COC(=O)C(CC#Cc1ccc2c(c1)[C@]1(C(=O)N2)[C@H](C(N)=O)[C@H]2C(=O)O[C@H](c3ccccc3)[C@H](c3ccccc3)N2[C@@H]1c1ccccc1OCCO)C(=O)OC`: the composite z-score was found to be 0.817.

As for `C=CC[C@H](OC(=O)Nc1ccc(SC)cc1)c1ccc(O)c(F)c1`, the composite z-score was -0.193.

As to `CN1C2C=C(c3ccc(CO)cc3)C(C3C(=O)N(C(N)=O)C(=O)C32)C1C1CC1` (stereo not drawn), the composite z-score turned out to be 0.0909.

Take `CCCCN1CC=CC23O[C@@H]4/C=C\CCCOC(=O)C4[C@H]2C(=O)N(CCCCCCO)[C@@H]3C1=O` (stereo partly drawn): the composite z-score was found to be 0.803.

For `CN(C)C(=O)[C@]1(CCS(=O)(=O)c2ccccc2)N=C(c2ccc(OCCCO)cc2)O[C@@H]1c1ccccc1CN=[N+]=[N-]`, the composite z-score turned out to be 0.816.

Consider `CC(C)(C)OC(=O)CC[C@@]1(C(=O)N2CCOCC2)N=C(c2ccc(OCCCO)cc2)O[C@@H]1c1ccccc1CN=[N+]=[N-]`, for which the composite z-score came out at 0.838.

Turning to `COc1ccc(CCNC(=O)[C@@H]2c3ccccc3C(=O)N(C(C)C)[C@H]2c2ccc(CO)cc2)cc1`, the composite z-score was -0.898.

On to `COC(=O)C(CC#Cc1ccc2c(c1)[C@]1(C(=O)N2)[C@H](C(=O)N2CCCCCCC2)[C@H]2C(=O)O[C@H](c3ccccc3)[C@H](c3ccccc3)N2[C@@H]1c1ccc(OCCO)cc1)C(=O)OC`, for which the composite z-score came to 0.956.

`O=C1N(Cc2ccccc2)Cc2ccccc2C[C@@]12COC(c1ccc(OCCCO)cc1)=N2`: the composite z-score came out at 0.311.

Take `COc1cccc(C)c1NC(=O)O[C@H]1[C@H](OC(=O)Nc2ccccc2)[C@@H](OC(=O)Nc2ccccc2)[C@@H](OC)O[C@@H]1CO`: the composite z-score stood at 0.912.

With `COc1ccc(NN2C(C(O)c3ccc(F)cc3)C=CC3C(=O)N(C4CCCCC4)C(=O)C32)cc1` (stereo not drawn), the composite z-score came out at 0.878.

On to `COCCOC(=O)N1C(=O)[C@@]2(c3cc(C#CCCO)ccc31)[C@H](c1ccc(O)cc1)N1[C@H](c3ccccc3)[C@H](c3ccccc3)OC(=O)[C@H]1[C@@H]2C(=O)NC[C@H](O)c1ccccc1`, for which the composite z-score was determined as 0.859.

`CC(C)N1CC=CC23O[C@@H]4/C=C\CCCOC(=O)C4[C@H]2C(=O)N(C(C)CO)[C@@H]3C1=O` (stereo partly drawn): the composite z-score is 0.0575.

As for `O=C/C=C/c1ccc(-c2ccccc2)cc1`, the composite z-score is -0.548.

On to `C=CCC(OC(C)=O)[C@@H]1[C@@H](N(Cc2ccc(-c3ccccc3)cc2)C(=O)Cc2ccc(OC)cc2)c2cc(OCCCO)ccc2N1C(=O)Cc1ccc(OC)cc1` (stereo partly drawn), for which the composite z-score is -0.243.

Take `COc1ccc([Si](C)(C)[C@@H]2[C@@H](CC(=O)N(CCO)Cc3ccccc3)O[C@]3(C(=O)N(Cc4cccc(I)c4)c4ccccc43)[C@H]2C)cc1`: the composite z-score was 0.252.

Consider `CCCCCN1CC=CC23O[C@@H]4/C=C\CCCOC(=O)C4[C@H]2C(=O)N(CCO)[C@@H]3C1=O` (stereo partly drawn), for which the composite z-score was determined as 0.663.

As for `COc1ccc([Si](C)(C)[C@H]2[C@H](CC(=O)N3CCC[C@H]3CO)O[C@@]3(C(=O)N(C)c4c(Br)cc(C)cc43)[C@@H]2C)cc1`, the composite z-score came out at 0.341.

Turning to `Cc1ccc(S[C@]2(C(=O)NC(C)C)CC(=O)N(Cc3ccccc3)[C@@H]2c2ccc(CO)cc2)cc1`, the composite z-score was found to be 0.123.

With `O=C1C2C=CC(C(O)C3CCCCC3)N(Nc3ccccc3F)C2C(=O)N1c1ccccc1` (stereo not drawn), the composite z-score stood at 0.738.

Turning to `CO[C@H]1O[C@H](CO)[C@@H](OC(=O)CCc2ccccc2)[C@@H]2OC(=O)[C@@H](Cc3ccc4ccccc4c3)C/C=C/C[C@H](Cc3ccc4ccccc4c3)C(=O)O[C@@H]12`, the composite z-score came out at 0.448.

`C[C@H]1C2[C@H](Cc3ccccc3)NC(=O)[C@]23C(=O)N[C@@H](Cc2ccccc2)C(=O)N2CCC[C@H]2C(=O)NC/C=C/CC/C=C/C3[C@@H]2O[C@]12C` (stereo partly drawn): the composite z-score is 0.457.

As to `COC(=O)C(CC#Cc1ccc2c(c1)[C@]1(C(=O)N2)[C@H](C(=O)N2CCN(c3ncccn3)CC2)[C@H]2C(=O)O[C@H](c3ccccc3)[C@H](c3ccccc3)N2[C@@H]1c1ccc(O)cc1)C(=O)OC`, the composite z-score was determined as 0.782.

For `CO[C@H]1O[C@H](CO)[C@@H](OC(=O)Nc2cccc(F)c2)[C@H](OC(=O)c2cc3ccccc3[nH]2)[C@H]1OC(=O)c1cc2ccccc2[nH]1`, the composite z-score is -0.141.

Take `COC(=O)C1=CC(c2ccc(CO)cc2)=CC(C2CC2)N(Cc2cc3c(cc2Br)OCO3)C=C1C(=O)OC` (stereo not drawn): the composite z-score was 0.859.

Take `C=CCOC(=O)[C@@H]1[C@H]2C(=O)O[C@H](c3ccccc3)[C@H](c3ccccc3)N2[C@H](c2ccc(OCCOC(=O)[C@H]3C[C@H]4C(=O)N[C@@H](CCCCN(C)C)C(=O)N4[C@H]3c3cccc(OCCO)c3)cc2)[C@@]12C(=O)Nc1ccccc12`: the composite z-score was 0.686.

For the compound `C=C[C@@H](CO)NS(=O)(=O)c1ccc(Br)cc1`, the composite z-score was -1.58.

`COC(=O)[C@@]1(Cc2ccc(F)cc2)[C@H]2c3cc(C(=O)N4CCCC4)n(CCSCCO)c3C[C@H]2CN1C(=O)c1ccccc1`: the composite z-score was -0.279.

Consider `O=C1C2C=CC(C(O)C3CC=CCC3)N(Nc3ccc([N+](=O)[O-])cc3)C2C(=O)N1c1ccccc1` (stereo not drawn), for which the composite z-score amounted to 0.545.
